From PubChem BioAssay AID1159580 (chemical genetic matrix, 2015)
Values joined by “and” are separate entries in the source; they are usually repeats but may differ in a detail not shown here. Equal entries are not always repeated. Screen size: about 5,500 compounds; about 2,000 (36%) were called active. Another 18% or so got no clear call; they are omitted. No stated cut-off is given here; in the data, active means normalized growth mostly below about 0.91 (no sharp cut-off); inconclusive means no clear call, values can overlap the other calls; inactive means mostly above about 0.92. The list shows a part of the results.

Test: chemical genetic growth profiling, strain panel (AID 1159580);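 further: tested at 20 µM; growth read once vehicle control cultures reached saturation at 30 °C; 1 = growth at the plate median or of vehicle wells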
Conditions: S. cerevisiae deletion strains, growth OD

Measured: normalized growth

O=C(O)c1cc2cc(F)ccc2[nH]1
inactive: locus YAL013W, strain DEP1, stronger effect = lower value 1 | locus YAL021C, strain ccr4, stronger effect = lower value 0.961 | locus YAL026C, strain drs2, stronger effect = lower value 0.992 | locus YAL030W, strain snc1, stronger effect = lower value 0.998 | locus YAL040C, strain CLN3, stronger effect = lower value 0.969 | locus YBL061C, strain skt5, stronger effect = lower value 0.99 | locus YBR009C, strain hhf1, stronger effect = lower value 1.01 | locus YBR021W, strain FUR4, stronger effect = lower value 0.99 | locus YBR023C, strain chs3, stronger effect = lower value 0.996 | locus YBR171W, strain sec66, stronger effect = lower value 0.97 | locus YBR229C, strain ROT2, stronger effect = lower value 0.982 | locus YBR231C, strain swc5, stronger effect = lower value 0.991 | locus YBR279W, strain paf1, stronger effect = lower value 0.976 | locus YCL011C, strain gbp2, stronger effect = lower value 0.975 | locus YCL016C, strain dcc1, stronger effect = lower value 0.994 | locus YCL029C, strain bik1, stronger effect = lower value 1.02 | locus YCL061C, strain MRC1 (second series), stronger effect = lower value 0.99 | locus YCL061C, strain MRC1, stronger effect = lower value 0.971 | locus YCL069W, strain vba3, stronger effect = lower value 0.975 | locus YCR088W, strain abp1, stronger effect = lower value 0.971 | locus YDL005C, strain med2, stronger effect = lower value 0.97 | locus YDL035C, strain GPR1, stronger effect = lower value 1.02 | locus YDL040C, strain nat1, stronger effect = lower value 0.979 | locus YDL074C, strain BRE1, stronger effect = lower value 1.03 | locus YDL101C, strain DUN1, stronger effect = lower value 1.02 | locus YDL134C, strain PPH21, stronger effect = lower value 1.01 | locus YDL185W, strain tfp1, stronger effect = lower value 1.01 | locus YDL192W, strain arf1, stronger effect = lower value 1.02 | locus YDR001C, strain nth1, stronger effect = lower value 0.978 | locus YDR069C, strain doa4, stronger effect = lower value 1 | locus YDR101C, strain arx1, stronger effect = lower value 1.01 | locus YDR137W, strain rgp1, stronger effect = lower value 0.968 | locus YDR150W, strain NUM1, stronger effect = lower value 1.01 | locus YDR159W, strain sac3, stronger effect = lower value 0.995 | locus YDR162C, strain NBP2, stronger effect = lower value 1.02 | locus YDR195W, strain ref2 0.966 | locus YDR297W, strain sur2, stronger effect = lower value 0.975 | locus YDR318W, strain mcm21, stronger effect = lower value 1.02 | locus YDR334W, strain swr1, stronger effect = lower value 0.945 | locus YDR335W, strain msn5, stronger effect = lower value 0.99 | locus YDR388W, stronger effect = lower value 1.01 | locus YDR392W, strain spt3, stronger effect = lower value 0.933 | locus YDR502C, strain sam2, stronger effect = lower value 1.02 | locus YEL003W, strain gim4, stronger effect = lower value 0.978 | locus YEL037C, strain rad23, stronger effect = lower value 0.981 | locus YEL061C, strain CIN8 (second series), stronger effect = lower value 0.979 | locus YEL061C, strain CIN8, stronger effect = lower value 1.01 | locus YER002W, strain NOP16, stronger effect = lower value 0.966 | locus YER015W, strain faa2, stronger effect = lower value 0.981 | locus YER016W, strain bim1, stronger effect = lower value 0.994 | locus YER110C, stronger effect = lower value 1.02 | locus YER111C, strain swi4, stronger effect = lower value 1.01 | locus YER155C, strain BEM2 (second series), stronger effect = lower value 0.993 | locus YER155C, strain BEM2, stronger effect = lower value 1 | locus YER167W, strain BCK2, stronger effect = lower value 1.01 | locus YFR010W, strain ubp6, stronger effect = lower value 0.978 | locus YGL078C, strain dbp3, stronger effect = lower value 1.01 | locus YGL086W, strain mad1, stronger effect = lower value 1.02 | locus YGL167C, strain pmr1, stronger effect = lower value 0.982 | locus YGL173C, strain kem1, stronger effect = lower value 0.987 | locus YGL227W, strain vid30, stronger effect = lower value 0.989 | locus YGL240W, strain doc1, stronger effect = lower value 1.01 | locus YGL248W, strain PDE1, stronger effect = lower value 1.01 | locus YGL253W, strain hxk2, stronger effect = lower value 1 | locus YGR078C, strain PAC10, stronger effect = lower value 0.984 | locus YGR135W, strain pre9, stronger effect = lower value 1.02 | locus YGR229C, strain SMI1, stronger effect = lower value 1.01 | locus YGR252W, strain gcn5, stronger effect = lower value 1.03 | locus YHR013C, strain ard1, stronger effect = lower value 0.99 | locus YHR027C, strain rpn1, stronger effect = lower value 0.977 | locus YHR030C, strain SLT2, stronger effect = lower value 1.01 and 1.02 | locus YHR079C, strain IRE1 (second series), stronger effect = lower value 1.02 | locus YHR079C, strain IRE1, stronger effect = lower value 0.988 | locus YHR094C, strain hxt1, stronger effect = lower value 1.02 | locus YHR129C, strain ARP1, stronger effect = lower value 1 | locus YHR142W, strain chs7, stronger effect = lower value 0.949 | locus YHR200W, strain rpn10, stronger effect = lower value 1.03 | locus YIL066C, strain RNR3, stronger effect = lower value 1.01 | locus YIL073C, strain SPO22, stronger effect = lower value 1.09 | locus YIL125W, strain kgd1, stronger effect = lower value 1.01 | locus YIR030C, strain dcg1, stronger effect = lower value 1.02 | locus YJL092W, strain hpr5, stronger effect = lower value 0.968 | locus YJL095W, strain BCK1 (second series), stronger effect = lower value 0.987 | locus YJL095W, strain BCK1, stronger effect = lower value 1.01 and 0.997 | locus YJL115W, strain asf1, stronger effect = lower value 0.962 | locus YJL129C, strain trk1, stronger effect = lower value 0.979 | locus YJL134W, strain LCB3, stronger effect = lower value 1.01 | locus YJL154C, strain vps35, stronger effect = lower value 0.967 | locus YJL164C, strain tpk1, stronger effect = lower value 0.972 | locus YJL166W, strain qcr8, stronger effect = lower value 1 | locus YJL168C, strain set2, stronger effect = lower value 1.02 | locus YJL187C, strain SWE1 (second series), stronger effect = lower value 1.01 | locus YJL187C, strain SWE1, stronger effect = lower value 0.981 | locus YJR043C, strain POL32, stronger effect = lower value 1.01 | locus YJR066W, strain TOR1, stronger effect = lower value 0.93
